High-throughput results from PubChem BioAssay.
TDP1 cell noCPT – qHTS for Inhibitors of human tyrosyl-DNA phosphodiesterase 1 (TDP1): qHTS in cells in absence of CPT; DT40 Tdp1-/- hTDP1 cells, no CPT, ATP luminescence, 48 h; Potency, µM (titrated, usually from 46.2 µM), for inactives: top-dose activity change, negative = growth inhibition, most hits filed as inhibitors; 420,000 compounds, 15% hits; AID 686978, 2013; further: potency means the concentration at half of the fitted maximal effect; on the % scale 0 is the no-effect control and ±100 the full control effect; nearly all actives have a fitted effect of over 55% in size
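Growth of hTDP1-complemented DT40 Tdp1-knockout cells is measured by ATP luminescence after at least 48 hr compound exposure at 37 °C, with DMSO substituting for the 20 nM CPT used in the parallel screen.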
HepG2 viability – qHTS for Inhibitors of TGF-b: Cytotox Counterscreen | HepG2 CAGA-GFP viability, ATP luminescence, 18 h | 410,000 compounds, 0.76% hits | Potency, µM (titrated, usually from 46.1 µM), without a hit: at the top dose activity change, negative = cytotoxicity, most hits filed as cytotoxic; further: potency means the concentration at half of the fitted maximal effect
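CellTiter-Glo luminescence gave cytotoxicity after 18 hours at 37 degrees C. The cells were HepG2 CAGA-GFP in 1% FBS DMEM, stimulated with 500 pg/mL TGF-beta after compound addition. %Activity was normalised to no-cell wells (complete cell-killing) and DMSO (no toxicity), and curves were fitted and classified.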
TDP1 cell CPT – qHTS for Inhibitors of human tyrosyl-DNA phosphodiesterase 1 (TDP1): qHTS in cells in presence of CPT. chicken DT40 Tdp1-/-;hTDP1 cells + 20 nM CPT, ATP luminescence, 48 h. 420,000 compounds, 12% hits. Potency, µM (highest dose often 46.2 µM), for inactives: top-dose activity change, negative = growth inhibition, most hits filed as inhibitors; further: potency means the concentration at half of the fitted maximal effect; on the % scale 0 is the no-effect control and ±100 the full control effect; nearly all actives have a fitted effect of over 55% in size
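Cell growth measured by CellTiter-Glo luminescence after a minimum 48 h, 37 C compound exposure with 20 nM CPT in Tdp1-knockout DT40 cells stably expressing hTDP1, seeded 400/well; qHTS titration format.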
TGFb inhibitor – qHTS for Inhibitors of TGF-b; HepG2 CAGA-GFP TGF-b/SMAD3 reporter, GFP fluorescence, 18 h; TGF-beta stimulated, 500 pg/mL final; Potency, µM (doses to about 46.1 µM), for inactives: at the top dose activity, negative = inhibition, actives largely listed as inhibitors; 410,000 compounds, 1.2% hits; AID 588855, 2011; further: potency means the concentration at half of the fitted maximal effect; on the % scale 0 is the no-effect control and ±100 the full control effect; nearly all actives have a fitted effect of over 65% in size
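Using HEPG2 CAGA-GFP reporter cells at 1000 cells/well, we pinned test compounds, stimulated with recombinant TGF-beta (500 pg/mL final) and measured total well GFP after 18 h.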
S-ASM inh – Inhibitors of Secretory Acid Sphingomyelinase (S-ASM): qHTS. Potency, µM (doses to about 57.5 µM), without a hit: at the highest dose activity change, negative = inhibition, most hits filed as inhibitors. 340,000 compounds, 0.006% hits. placental ASM, HMU-PC fluorogenic substrate, 60 min. Sphingomyelin phosphodiesterase (Homo sapiens), P17405. AID 504937, 2011; further: potency means the concentration at half of the fitted maximal effect
Target sequence (P17405 47-631 limits assumed): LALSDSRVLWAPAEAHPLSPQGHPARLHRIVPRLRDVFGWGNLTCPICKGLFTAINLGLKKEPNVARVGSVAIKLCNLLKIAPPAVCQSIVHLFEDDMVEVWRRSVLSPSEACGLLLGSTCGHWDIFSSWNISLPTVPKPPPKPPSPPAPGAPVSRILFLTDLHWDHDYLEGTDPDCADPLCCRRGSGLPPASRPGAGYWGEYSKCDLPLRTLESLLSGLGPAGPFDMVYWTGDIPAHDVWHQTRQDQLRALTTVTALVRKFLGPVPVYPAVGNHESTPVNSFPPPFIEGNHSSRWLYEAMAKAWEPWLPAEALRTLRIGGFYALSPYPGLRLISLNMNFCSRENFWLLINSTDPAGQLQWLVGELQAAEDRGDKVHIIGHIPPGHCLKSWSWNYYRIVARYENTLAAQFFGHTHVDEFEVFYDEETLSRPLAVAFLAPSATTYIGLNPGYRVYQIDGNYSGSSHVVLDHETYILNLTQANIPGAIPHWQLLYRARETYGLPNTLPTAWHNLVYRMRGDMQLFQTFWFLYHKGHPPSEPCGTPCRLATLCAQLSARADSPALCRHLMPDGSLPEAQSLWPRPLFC
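Fluorogenic HMU-PC substrate (9 uM final) is turned over by placental ASM in 60 min at 37 C after a 10 min compound preincubation. Reaction ended by alkaline stop (pH 10), with fluorescence read at 386/447 nm.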
IL1B secr inh – qHTS for Inhibitors of Inflammasome Signaling: IL-1-beta AlphaLISA Primary Screen. THP-1 LPS/ATP IL-1B secretion, AlphaLISA, 16 h; stronger effect = lower value. activity change, % at 57.5 µM. 360,000 compounds, 4.7% hits; in the data active means activity change below about -50%; inconclusive means mostly about -30% to -49%; further: on the % scale 0 is the no-effect control and ±100 the full control effect
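THP-1 cells pretreated 1 hr with compounds (up to 57.5 uM final), then stimulated with LPS (250 ng/mL final) plus ATP (1.25 mM final); secreted IL-1B measured by AlphaLISA after 16 hr, decreased signal indicating inhibition.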
Starred values were filed as active, the others as inactive; i = inactive; ? = inconclusive; / = not tested or not shown; [ ] = remark or other dose. In the library only some 19% were active in any assay of this set; here they are far more common. Unless noted, the call rests on the fitted dose curve; in most records, active means well fitted curve in the direction sought with a large enough effect; inconclusive means small, poorly fitted or top-dose-only effect, or another doubt; inactive means no such curve, though single readings can be large; an effect the other way counts as inactive or inconclusive.

SMILES	TDP1 cell noCPT	HepG2 viability	TDP1 cell CPT	TGFb inhibitor	S-ASM inh	IL1B secr inh
Cc1ccc2c(=O)cc(C(=O)Nc3ccc(S(=O)(=O)N4CCCCC4C)cc3)oc2c1C (centres undefined)	-21.0%	-6.7%	-8.7%	-20.0%	/	/
Cn1c(OCc2cccnc2)nc2c1c(=O)n(Cc1ccc(Cl)cc1)c(=O)n2C	18.4µM*	-22.0%	11.6µM*	-1.8%	-9.4%	17.8
CC(C)(C)C(=O)N1NC(=Nc2ccccc2)SC1(C)C	20.6µM*	12.9%	-28.1%	12.1%	0.1%	/
CCCCn1c(N)c(N(CC(C)C)C(=O)CCCc2cccs2)c(=O)[nH]c1=O	-3.1%	21.1%	-2.5%	2.3%	2.1%	i
c1ccc(CNc2nc(-c3cccs3)nc3ccccc23)nc1	?	3.2%	?	-18.7%	7.0%	-76.8*
CC1(C)CC(NC(=S)NC(=O)c2cc(Br)ccc2Cl)CC(C)(C)N1	?	-15.6%	-12.3%	2.0%	1.1%	?
CCCCn1c(SCC(=O)NC2CC(C)(C)NC(C)(C)C2)nc2cc(S(N)(=O)=O)ccc21	17.9%	0.3%	5.3%	-0.4%	-1.2%	4.9
Cc1cccc(OCCCCNCc2ccccc2)c1	?	-16.5%	-14.3%	9.1%	4.2%	-71.8*
C/C(=N\NC(=O)C12CCC(C)(C(=O)O1)C2(C)C)c1ccccc1O (centres undefined)	13µM*	-45.2%	16.4µM*	?	6.2%	223.0
Cc1cccc(NC(=S)N(CCCN2CCCC2)Cc2cccn2Cc2ccc(Cl)cc2)c1	16.4µM*	i	?	?	-1.7%	-87.3*
CN(Cc1ccccc1Cl)C(=O)CNC(=O)C12CC3CC(CC(C3)C1)C2	?	-26.6%	20.6µM*	-14.7%	-3.8%	4.3
O=c1[nH]/c(=C/c2ccc3c(c2)OCO3)c(=O)[nH]/c1=C/c1ccc2c(c1)OCO2	-8.6%	-35.8%	-1.9%	5.1%	/	/
CN(CC(=O)Nc1ccc(F)c(F)c1F)C(=O)C1(c2ccccc2)CC1	-12.7%	1.4%	-10.3%	5.4%	/	18.0
CC1(C)Cc2c(sc(NC(=O)c3ccc(S(=O)(=O)N4CCCCCC4)cc3)c2C#N)C(C)(C)N1	-27.1%	-7.6%	-6.3%	-6.6%	-17.2%	1.6
CCCOc1ccc(CNC(=O)c2ccc3c(c2)N(Cc2ccccc2)CCS3)cc1	18.4µM*	-11.9%	?	/	/	/
COc1cc(-c2cc(C)c3cccc(OC)c3n2)cc2c1OCCN(C(=O)CC1NC(=O)c3ccccc31)C2 (centres undefined)	-13.8%	/	-13.8%[9.04 µM]	/	/	/
COc1ccc(CNC(=O)c2ccc(NC(=O)N3CCSc4ccccc43)cc2)cc1	?	3.0%	?	21.8%	/	/
CCN1C(=O)[C@H]2[C@H]3CN=C(SCc4ccc(Cl)cc4)N3[C@@](CC)(C(=O)OC)[C@H]2C1=O	?	-4.8%	?	-8.0%	-6.7%	-2.5
CN1C(=O)C(C)(C)c2cc(S(=O)(=O)N3CCCC(C(=O)NCc4ccc(Cl)cc4)C3)ccc21 (centres undefined)	?	-28.6%	?	-39.5%	1.7%	5.2
CSc1nncc(=O)[nH]1	23.1µM*	-4.3%	?	-0.2%	2.9%	22.0
CCOc1ccc(S(N)(=O)=O)cc1-c1nc2c(C(C)(C)C)nn(C)c2c(=O)[nH]1	?	-44.9%	?	-1.8%	-0.1%	?
Cc1noc(C)c1COc1ccc(C(=O)NCC(c2c(F)cccc2Cl)N(C)C)cc1 (centres undefined)	?	-17.8%	?	0.0%	-3.1%	13.2
N#C/C(=C\c1ccccc1C(F)(F)F)C(=O)Nc1ccccc1	-12.0%	-27.7%	-26.3%	-11.5%	-2.8%	-69.7*
C=CCN1CC2(c3ccccc3)CN(CC=C)CC(c3ccccc3)(C1)C2=O	?	-8.0%	?	0.9%	-0.5%	-7.8
O=C(COC(=O)c1ncc(Cl)c(Cl)c1Cl)Nc1cccnc1Cl	7.5%	11.9%	-12.4%	3.6%	5.1%	-56.0*
SMILES	TDP1 cell noCPT	HepG2 viability	TDP1 cell CPT	TGFb inhibitor	S-ASM inh	IL1B secr inh
Cc1cccc(/C=N/NC(=O)c2cccc([N+](=O)[O-])c2)n1	20.6µM*	-4.5%	18.4µM*	-10.1%	-0.9%	-9.9
O=C(Nc1ccccc1)C1=C[C@@H](c2ccc(C(F)(F)F)cc2)C[C@@H](OCCCCO)O1	?	-17.5%	?	?	-13.5%	?
O=C(CSc1nc(C(F)(F)F)cc(=O)[nH]1)NCc1ccc2c(c1)OCO2	4.8%	-1.6%	21.6%	0.0%	1.9%	7.2
Cc1cccc2cc(CN(Cc3cccs3)C3(c4nnnn4C4CCCC4)CCCC3)c(=O)[nH]c12	20.6µM*	-0.6%	?	-0.4%	-1.5%	3.6
O=C(CCc1nc(-c2ccccc2Cl)no1)NCCc1ccccc1	-28.0%	4.3%	?	0.0%	-0.1%	-1.8
CCOc1ccc(-c2cc(C(=O)Nc3ccc4c(c3)OCCO4)c3ccccc3n2)cc1	10.3µM*	-48.0%	?	?	-7.0%	4.9
CCCS(=O)(=O)NCc1c(C)ncc2c1CCN(C(=O)/C=C/c1ccc(F)cc1F)C2	-23.6%	/	-2.6%[9.04 µM]	/	/	/
CCN(CC)C(=O)CSc1nc2c(sc(=S)n2-c2ccccc2)c(=O)n1Cc1ccco1	?	3.3%	23.1µM*	-4.6%	-3.1%	-64.3*
O=C(OCC(O)CN1CCCCC1)C12CC3CC(CC(C3)C1)C2 (centres undefined)	4.7%	0.0%	-11.6%	-3.3%	0.4%	-6.7
CCOC(=O)c1cc(C#N)c(N2CCN(c3ccccn3)CC2)nc1-c1ccccc1	20.6µM*	-6.7%	?	-3.1%	-0.7%	-22.4
CCn1c(C(=O)N2CCC(C(=O)NCCc3ccc(OC)cc3OC)CC2)cc2sccc21	14.6µM*	-28.3%	20.6µM*	?	/	/
O=C(Nc1ccc(Cl)c(S(=O)(=O)N2CCCC2)c1)c1nn(CCO)c(=O)c2ccccc12	?	-20.4%	?	-13.7%	-21.2%	-11.2
O=C(O)/C=C/C(=O)NCCC(c1ccccc1)c1ccccc1	?	-82.6%	?	?	-3.4%	?
Cn1ccc2c(N(Cc3ccccc3)Cc3ccccc3)cc3c(c21)C1CCC3C1 (centres undefined)	18.4µM*	-25.6%	18.4µM*	-17.0%	/	12.3
CCOc1ccc(C2CC(=O)c3c([nH]c(C(=O)OC4CCCCCC4)c3C)C2)cc1 (centres undefined)	?	-14.9%	?	-4.6%	/	/
